S-ASM inh: inhibitors of human secretory acid sphingomyelinase | P17405 | placental ASM, HMU-PC fluorogenic substrate, 60 min | Potency, µM (series often up to 57.5 µM), hits mostly inhibitors | 340,000 tested, 0.006% active
Target sequence (P17405 47-631 limits assumed): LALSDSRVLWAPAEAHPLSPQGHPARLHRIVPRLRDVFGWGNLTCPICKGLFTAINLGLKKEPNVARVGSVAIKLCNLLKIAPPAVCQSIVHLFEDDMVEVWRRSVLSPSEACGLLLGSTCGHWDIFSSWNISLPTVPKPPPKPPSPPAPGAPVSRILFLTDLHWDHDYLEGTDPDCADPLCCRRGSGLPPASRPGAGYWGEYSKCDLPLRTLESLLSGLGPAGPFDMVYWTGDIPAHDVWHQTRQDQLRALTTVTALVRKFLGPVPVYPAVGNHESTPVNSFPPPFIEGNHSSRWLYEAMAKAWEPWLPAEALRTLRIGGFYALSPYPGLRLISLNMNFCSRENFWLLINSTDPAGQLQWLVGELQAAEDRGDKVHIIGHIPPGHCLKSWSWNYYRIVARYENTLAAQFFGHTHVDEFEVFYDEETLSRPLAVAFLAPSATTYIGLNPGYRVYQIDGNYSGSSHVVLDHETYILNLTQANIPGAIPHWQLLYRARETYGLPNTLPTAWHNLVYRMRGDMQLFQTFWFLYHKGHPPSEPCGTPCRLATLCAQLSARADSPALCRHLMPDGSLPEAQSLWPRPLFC
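Human placenta-derived ASM preincubated with compound 10 min at room temperature, then reacted with 9 uM (final) fluorogenic HMU-PC substrate for 60 min at 37 C. Stop solution raises pH to 10; fluorescence read at Ex 386/Em 447 nm.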
TGFb SMAD3 inh: blocks TGF-b signaling | 410,000 tested, 1.2% active | Potency, µM (titrated, usually from 46.1 µM), most hits filed as inhibitors | HepG2 CAGA-GFP TGF-b/SMAD3 reporter, GFP fluorescence, 18 h; TGF-beta stimulated, 500 pg/mL final; further: nearly all actives have a fitted effect of over 65% in size
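Cell-based qHTS in HEPG2 carrying a CAGA-GFP Smad reporter; compounds added before 500 pg/mL final TGF-beta, 18 h incubation at 37 degrees C, GFP fluorescence quantified per cell by imaging cytometry.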
HepG2 viability: HepG2 cytotoxicity, counter-screen for TGF-b inhibitors. HepG2 CAGA-GFP viability, ATP luminescence, 18 h. Potency, µM (titrated, usually from 46.1 µM), actives largely listed as cytotoxic. 410,000 tested, 0.76% active. AID 588856
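HepG2 CAGA-GFP cells (1000/well, DMEM with 1% FBS) received compound, then TGF-beta at 500 pg/mL final, and were incubated 18 hours at 37 degrees C. Viability was read by CellTiter-Glo luminescence. Media-only wells were set as complete cell-killing and DMSO as no toxicity.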
IL-1B inflam inh: inflammasome signaling inhibition, IL-1 beta readout. 360,000 tested, 4.7% active. AID 743279. activity change, % at 57.5 µM. THP-1 LPS/ATP IL-1B secretion, AlphaLISA, 16 h; hits give low values; in the data active means activity change below about -50%; inconclusive means mostly about -30% to -49%
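Secreted IL-1B measured by AlphaLISA bead assay after 16 h compound exposure of THP-1 cells; compounds (final up to 57.5 uM) added 1 h before LPS (250 ng/mL) and ATP (1.25 mM) stimulation; lower signal means less secretion.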
DT40 TDP1 CPT: DT40-hTDP1 cell growth loss with CPT | chicken DT40 Tdp1-/-;hTDP1 cells + 20 nM CPT, ATP luminescence, 48 h | Potency, µM (series often up to 46.2 µM), hits mostly inhibitors | 420,000 tested, 12% active; further: nearly all actives have a fitted effect of over 55% in size
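Cell growth measured by CellTiter-Glo luminescence after a minimum 48 h, 37 C compound exposure with 20 nM CPT in Tdp1-knockout DT40 cells stably expressing hTDP1, seeded 400/well; qHTS titration format.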
DT40 TDP1 no CPT: qHTS for Inhibitors of human tyrosyl-DNA phosphodiesterase 1 (TDP1): qHTS in cells in absence of CPT. 420,000 tested, 15% active. Potency, µM (series often up to 46.2 µM), hits mostly inhibitors. AID 686978, 2013. DT40 Tdp1-/- hTDP1 cells, no CPT, ATP luminescence, 48 h; further: nearly all actives have a fitted effect of over 55% in size
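Chicken DT40 Tdp1-/- cells complemented with human TDP1, screened without camptothecin (DMSO vehicle only), 400 cells/well. Compounds pin-transferred, cells incubated at 37 °C for at least 48 hr. Growth read as ATP-dependent luminescence (CellTiter-Glo, 30 min at RT).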
Hits are given with their value; – = inactive; ? = inconclusive; · = not tested or not shown; [ ] = another dose, or the depositor's remark. Rows were chosen to be rich in hits. Some 19% of all compounds tested hit in one or more screens of this group. Unless noted, the call rests on the fitted dose curve; in most records, active means well fitted curve in the direction sought with a large enough effect; inconclusive means small, poorly fitted or top-dose-only effect, or another doubt; inactive means no such curve, though single readings can be large; an effect the other way counts as inactive or inconclusive.

SMILES	S-ASM inh	TGFb SMAD3 inh	HepG2 viability	IL-1B inflam inh	DT40 TDP1 CPT	DT40 TDP1 no CPT
Clc1cccc(-c2ccc3ncnc(NCc4cccnc4)c3c2)c1	–	–	–	·	·	·
FC(F)(F)c1ccc(CN2CCCCCC2)cc1	–	–	–	–	–	–
COc1ccc(-c2cc(C(=O)Nc3ccc(C(N)=O)cc3)c3ccccc3n2)cc1	–	–	–	·	8.2µM	6.5µM
Cc1ccc(S(=O)(=O)N2CCN(C(=O)CN(Cc3ccco3)Cc3cccs3)CC2)cc1	–	–	–	–	–	–
COc1ccc(NC(=O)CN(C)C(=O)c2ccccc2Sc2ncnc3sc(C)c(C)c23)cc1	–	–	–	–	?	23µM
CN1/C(=C\C(=O)COC(=O)CN2C(=O)C3CC=CCC3C2=O)C(C)(C)c2ccccc21 (stereo not drawn)	–	–	–	–	?	18.4µM
COC(=O)[C@@]12C[C@@H](CC(=O)NCC34CC5CC(CC(C5)C3)C4)C(=O)N(Cc3ccco3)C1=CCC(C)(C)C2	·	·	·	–	16.4µM	14.6µM
COc1cc(/C=N/OCC(=O)Nc2cc(C)cc(C)c2)ccc1OCc1ccc(Cl)cc1	–	?	–	–	?	13µM
Cc1cnc(-n2ncc(C(=O)NCC3COCCO3)c2C2CC2)nc1-c1cccs1 (stereo not drawn)	·	·	·	·	–	–
CCc1nnc2c3ccccc3nc(Nc3ccc(C(C)=O)cc3)n12	·	–	–	·	?	7.3µM
Cc1cc(C)c(O)c(-c2cc(C(=O)NCCc3ccc(S(N)(=O)=O)cc3)[nH]n2)c1	–	–	–	-50.9	–	9.2µM
Clc1ccc(CSc2nc3ncccc3[nH]2)cc1	·	?	–	·	?	?
Cc1ccc(OCC(=O)Nc2ccc3nc(SCC(=O)N4CCCC4)sc3c2)cc1C	·	–	–	·	–	23µM
Cc1cc2cc(CN(CC3CCCO3)C(=S)Nc3ccccc3)c(=O)[nH]c2cc1C (stereo not drawn)	–	?	–	–	6.5µM	5.8µM
COc1ccc(N2CCN(c3cc(C(=O)Nc4cc(OC)c(OC)c(OC)c4)ncn3)CC2)cc1OC	·	–	–	–	15µM	18µM
NCC(=O)O	·	·	·	·	–	–
COc1ccc(NC(=O)CSc2nc(-c3ccccc3)[nH]c2-c2ccccc2)cc1OC	·	?	–	·	14.6µM	8.2µM
Cc1cc(C(=O)N2CCN(c3ncccn3)CC2)c(C)o1	–	–	–	–	13µM	23.1µM
CCOC(=O)C1(CCOC)CCN(Cc2ccc(C3CCCCO3)s2)CC1 (stereo not drawn)	–	–	–	–	–	?
Cc1ccc(NC(=S)NC(NC(=O)C(C)(C)C)C(Cl)(Cl)Cl)c(C)c1 (stereo not drawn)	–	–	–	–	?	?
Cc1ccc(NC(=O)c2ccc(NC(=O)N3CCSc4ncccc43)cc2)c(Cl)c1	·	–	–	·	?	?
COCCNC(=S)N(CCc1c(C)[nH]c2ccc(Cl)cc12)Cc1cccnc1	–	?	–	?	?	21µM
CCN(CC)c1nc2cc(C)ccc2cc1/C=C(\C#N)C(N)=O	–	?	–	-57.6	?	?
COc1ccc(OC)c(CCNC(=O)Cn2cccc2C(=O)c2ccccc2C)c1	–	–	–	–	?	8.2µM
Cc1ccc(C)c(N2CCN(C(=O)NCc3noc4ccccc34)CC2)c1	·	–	–	·	?	?
SMILES	S-ASM inh	TGFb SMAD3 inh	HepG2 viability	IL-1B inflam inh	DT40 TDP1 CPT	DT40 TDP1 no CPT
Cc1ccc(C(=O)CC2(O)C(=O)N(Cc3ccccc3)c3ccccc32)c(C)c1 (stereo not drawn)	·	?	–	·	23.1µM	?
CCN(CC)C(=O)c1sc2c(c1C)c(=O)n(Cc1ccccc1)c(=O)n2Cc1cc(C)ccc1C	·	–	–	·	?	?
CCOc1ccc(-c2cc(C(=O)NCc3ccc(C)cc3)c3ccccc3n2)cc1	·	?	–	·	–	–
Cc1ccc(CNC(=O)Nc2cc(C(=O)NCc3cccc(F)c3)ccc2N2CCCC2)cc1	·	?	–	·	?	?
CC(C)Sc1ccc(C(=O)Nc2ccc(F)cc2F)cn1	–	–	–	–	?	23µM
Cc1nc2ccc(S(=O)(=O)NC(CC(C)C)C(=O)NCc3ccc(Cl)cc3)cc2s1 (stereo not drawn)	·	?	–	·	?	–
Clc1cc(-c2ccccc2)nc(-c2ccccc2)n1	–	–	–	-51.6	?	–
O/C(=C\c1nc2ccccc2[nH]1)c1cccs1	–	–	–	?	?	?
Nc1c(N=O)c(=O)[nH]c(=O)n1-c1ccccc1	–	–	–	–	–	–
NC(=O)c1ccccc1OC1CCC1	–	–	–	–	–	–
OCCn1c(SCCOc2ccccc2F)nc2ccccc21	–	–	–	–	–	?
Cc1cc(C)n2cc(CSc3nncn3C)nc2n1	–	–	–	–	–	–
COc1ccccc1/C=C/C(=O)Nc1ccc(S(=O)(=O)Nc2cc(C)nc(C)n2)cc1	–	–	–	–	–	–
COc1ccc(CCNC(=O)C(=O)NCC2OCCN2C(=O)c2ccc(Cl)cc2)cc1 (stereo not drawn)	–	–	–	–	–	–
CCCN(C(=O)c1cc2c(=O)oc3ccccc3c2s1)c1ccccc1C	·	–	–	·	18µM	?
CCCCC(=O)N1CCN(c2nc3ccc(F)cc3s2)CC1	–	?	–	–	?	8.2µM
CCCn1c(SCC(=O)NC2CCCCC2)nnc1-c1ccncc1	–	–	–	–	29µM	–
Cc1cc2nc(SCC(=O)Nc3ccccc3C(=O)O)[nH]c2cc1C	–	–	–	–	–	–
Cc1ccc(N2CCN(C(=O)c3cc(S(=O)(=O)N4CCCCC4)c[nH]3)CC2)c(C)c1	·	?	–	·	16.4µM	16.4µM
CCc1nc2ccccc2c(C(=O)OCC(=O)NC2CC2)c1C	–	–	–	–	?	?
CCC(=O)N1c2ccc(S(=O)(=O)N3CCN(c4ccc([N+](=O)[O-])cc4)CC3)cc2CC1C (stereo not drawn)	–	?	–	–	9.2µM	7.3µM
Cc1ccc(S(=O)(=O)NCc2ccccc2)cc1C(=O)N1CCN(S(=O)(=O)c2ccccc2F)CC1	·	–	–	–	12µM	?
CC(OC(=O)c1nc(Cl)ccc1Cl)C(=O)NCc1ccccc1 (stereo not drawn)	·	–	–	–	–	–

Screening data as filed in PubChem.
